Data from PubChem BioAssay (NCATS).
Inconclusive results are not listed. Calls of active or inactive are those of the source. Unless noted, the call rests on the fitted dose curve; in most records, active means well fitted curve in the direction sought with a large enough effect; inconclusive means small, poorly fitted or top-dose-only effect, or another doubt; inactive means no such curve, though single readings can be large; an effect the other way counts as inactive or inconclusive.

Key:
[1] = target: Voltage-gated inwardly rectifying potassium channel KCNH2 (Homo sapiens) (UniProt Q12809); test: qHTS Assay for Small Molecule Inhibitors of the Human hERG Channel Activity (AID 588834);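 further: lower thallium flux fluorescence means stronger hERG block; nearly all actives have a fitted effect of over 50% in size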; further: potency means the concentration at half of the fitted maximal effect
Summary of the method: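 Thallium-flux (FluxOR) read-out on FDSS: fluorescence read 10 s before and 2 min after stimulation buffer. hERG-BacMam-transduced U2OS cells, compound exposure about 10 min. AC50 by standard Hill equation.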

[2] = qHTS of Trypanosoma Brucei Inhibitors: LOPAC Validation (AID 624147)
Summary of the method: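 T. brucei PYK with substrate was exposed to pin-transferred compounds across a concentration series, then started with 130 uM ADP (final). After 45 min at room temperature, Kinase-Glo Plus luminescence was read, normalized and curve-fitted.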

[3] = target: Glucagon-like peptide 1 receptor (Homo sapiens) (UniProt P43220); test: qHTS of GLP-1 Receptor Agonists: LOPAC Validation (AID 624148);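 further: higher luminescence signal means agonism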
Summary of the method: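 HEK293 cells stably co-expressing GLP-1R and a cAMP-responsive luciferase reporter, plated 12 hours before compound, then incubated 4-6 hr at 37 deg C. Luminescence read 12 min after detection reagent.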

[4] = qHTS of Nrf2 Activators: LOPAC Validation (AID 624149)
Summary of the method: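 Cells (AREc32_Fluc) are plated at 1000 per well in OPTI-MEM containing 5% FBS and left overnight. Compounds are pinned in and incubated 24 hr at 37 deg C, and firefly luciferase is detected with Steady-Glo.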

[5] = HTS Assay for Allosteric Antagonists of the Human D2 Dopamine Receptor: Hit Validation in HTRF (AID 624455); further: potency means the concentration at half of the fitted maximal effect;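 further: stable D1 dopamine receptor cell line scored for blocking the D1 response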
Summary of the method: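 Inhibition of the D1-mediated response is measured by HTRF in cells that stably express the D1 dopamine receptor. Compounds reaching this step are hits from calcium-flux antagonism testing at EC80 dopamine in inducible Hek293 Trex D2 cells.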

[6] = Cytotoxicity counterscreen for NFkB agonists and antagonists (AID 624476);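 further: potency means the concentration at half of the fitted maximal effect; cells exposed to compound for 48 hours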
[7] = Cell Proliferation Assay against the TMD8 Cell Line (AID 651645); settings: TMD8 DLBCL cell line proliferation/viability; at 46.1 µM (top of the series) unless noted;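 further: cells exposed to compound for 48 h before reading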
Summary of the method: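 Luminescent ATP read-out (CellTiter-Glo, 15 min RT) after 48 h compound exposure of log-growing TMD8 cells at 37C; percent activity scaled between DMSO as 100% and 9.2 uM bortezomib final as 0%.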

[8] = Cell Proliferation Assay against the HBL1 Cell Line (AID 651646); settings: HBL1 DLBCL cells; at 46.1 µM (top of the series) unless noted;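 further: cells exposed to compound for 48 h before reading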
Summary of the method: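 HBL1, 500 cells/well, RPMI no phenol red + 5% FBS; cpd pinned, 48 h 37C/5% CO2; CellTiter-Glo, 15 min RT, luminescence. % activity: DMSO = 100%, bortezomib 9.2 uM final = 0%.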

[9] = Cell Proliferation Assay against the TMD8 Cell Line (Caspase readout at 8 hrs) (AID 651713); further: potency means the concentration at half of the fitted maximal effect
Summary of the method: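 Caspase 3/7 activation in ABC DLBCL TMD8 cells is measured by luminescence after an 8 h compound exposure at 37C. Relative light units are scaled between DMSO (0%) and 9.2 uM final bortezomib (100%).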

[10] = target: Luciferin 4-monooxygenase (Photinus pyralis) (UniProt P08659); test: Biochemical firefly luciferase enzyme assay for NPC (AID 624030);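 further: purified P. pyralis luciferase at 10 nM with luciferin and ATP substrate; nearly all actives have a fitted effect of over 70% in size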
Summary of the method: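 Purified P. pyralis luciferase at 10 nM in 50 mM Tris Acetate (final), luminescence read within 5 minutes of enzyme addition to compounds. Activity normalised to PTC124 versus DMSO; concentration-response curves classed by r2, magnitude and activity.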

[11] = S16 Schwann cell viability assay (CellTiter-Glo assay) (AID 624031);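 further: cellular ATP luminescence as a viability measure; nearly all actives have a fitted effect of over 70% in size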
Summary of the method: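 CellTiter-Glo ATP luminescence counter-screen in untransfected S16 rat Schwann cells, 24h compound exposure at 37 degree Celsius after overnight seeding (500-750 cells/well); response scaled between cell-free wells and DMSO (0% activity), curves classed by r2 and magnitude.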

[12] = S16 Schwann cell PMP22 intronic element firefly luciferase assay (AID 624032); further: nearly all actives have a fitted effect of over 30% in size; further: potency means the concentration at half of the fitted maximal effect
Summary of the method: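 Rat S16 Schwann cells stably carrying firefly luciferase driven by a PMP22 intronic element, in 10% FBS, treated 24 h at 37 C. ONE-Glo luminescence normalized to PTC124 control and DMSO (0%); curves classed by r2, magnitude and activity.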

[13] = S16 Schwann cell PMP22 intronic element beta-lactamase assay (AID 624044; calls by dose curve; further: nearly all actives have a fitted effect of over 15% in size)
Summary of the method: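 Beta-lactamase reporter under a PMP22 intronic regulatory element in stable S16 rat Schwann cells; 24 h compound exposure. 460 nm blue signal normalized between DMSO (0%) and potassium clavulanate, with 535 nm FRET tracking viability; curves classed by r2 and response.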

[14] = qHTS Assay for Identification of Small Molecule Antagonists for NFkB Signaling Pathway. (AID 624479; calls by dose curve;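 further: pathway stimulated with TNF alpha; potency means the concentration at half of the fitted maximal effect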)
[15] = qHTS Assay for Identification of Small Molecule Agonists for NFkB Signaling Pathway. (AID 624478);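 further: compounds tested together with TNF alpha at its EC50 of 10 pM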
Summary of the method: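 Activators were sought in reporter cells stimulated at the TNF alpha EC50 (10 pM final). Compound and cytokine were co-incubated 5 hours at 37 C before beta-lactamase substrate detection by dual-emission fluorescence.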

[16] = Cell Proliferation Assay against the TMD8 Cell Line (Caspase readout at 16 hrs) (AID 651712); further: potency means the concentration at half of the fitted maximal effect
Summary of the method: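 Caspase-Glo luminescence after 16 h compound exposure of TMD8 cells, 37 °C, 5% CO2. Medium: RPMI without phenol red, 5% FBS. Normalisation: DMSO = 0%, bortezomib 9.2 uM final = 100%.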

Voltage-gated inwardly rectifying potassium channel KCNH2 (Homo sapiens), sequence (Q12809 whole entry, looked up): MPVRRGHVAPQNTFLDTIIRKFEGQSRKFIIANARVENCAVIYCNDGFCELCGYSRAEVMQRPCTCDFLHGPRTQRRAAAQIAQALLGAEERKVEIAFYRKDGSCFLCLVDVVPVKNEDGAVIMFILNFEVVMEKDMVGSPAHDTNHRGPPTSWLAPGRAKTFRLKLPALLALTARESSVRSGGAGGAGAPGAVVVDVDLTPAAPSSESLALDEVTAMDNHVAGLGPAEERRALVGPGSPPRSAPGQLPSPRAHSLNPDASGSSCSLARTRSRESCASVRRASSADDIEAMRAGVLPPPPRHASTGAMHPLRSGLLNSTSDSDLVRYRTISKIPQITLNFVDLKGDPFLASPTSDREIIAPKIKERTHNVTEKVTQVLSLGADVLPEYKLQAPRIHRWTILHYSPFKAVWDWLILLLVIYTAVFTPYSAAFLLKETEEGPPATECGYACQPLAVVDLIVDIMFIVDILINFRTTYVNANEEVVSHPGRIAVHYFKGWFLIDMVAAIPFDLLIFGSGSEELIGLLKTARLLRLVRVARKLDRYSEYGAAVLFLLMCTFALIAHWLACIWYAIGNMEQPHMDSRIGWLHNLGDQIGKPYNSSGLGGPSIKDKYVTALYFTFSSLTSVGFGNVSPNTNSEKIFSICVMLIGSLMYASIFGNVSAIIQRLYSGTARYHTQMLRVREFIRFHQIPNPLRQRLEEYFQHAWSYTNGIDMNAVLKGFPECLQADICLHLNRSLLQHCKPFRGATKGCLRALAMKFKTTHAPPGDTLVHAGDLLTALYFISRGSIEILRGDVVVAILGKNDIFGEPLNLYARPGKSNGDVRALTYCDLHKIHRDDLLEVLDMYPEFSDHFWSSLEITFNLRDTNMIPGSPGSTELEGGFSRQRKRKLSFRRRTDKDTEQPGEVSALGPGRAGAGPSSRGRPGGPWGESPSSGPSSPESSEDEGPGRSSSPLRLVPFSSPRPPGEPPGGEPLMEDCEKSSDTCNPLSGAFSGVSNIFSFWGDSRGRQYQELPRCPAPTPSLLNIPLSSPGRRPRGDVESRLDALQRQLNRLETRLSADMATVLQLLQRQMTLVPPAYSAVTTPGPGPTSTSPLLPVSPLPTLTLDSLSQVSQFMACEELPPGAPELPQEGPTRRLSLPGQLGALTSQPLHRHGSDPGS
Glucagon-like peptide 1 receptor (Homo sapiens), sequence (P43220 whole entry, looked up): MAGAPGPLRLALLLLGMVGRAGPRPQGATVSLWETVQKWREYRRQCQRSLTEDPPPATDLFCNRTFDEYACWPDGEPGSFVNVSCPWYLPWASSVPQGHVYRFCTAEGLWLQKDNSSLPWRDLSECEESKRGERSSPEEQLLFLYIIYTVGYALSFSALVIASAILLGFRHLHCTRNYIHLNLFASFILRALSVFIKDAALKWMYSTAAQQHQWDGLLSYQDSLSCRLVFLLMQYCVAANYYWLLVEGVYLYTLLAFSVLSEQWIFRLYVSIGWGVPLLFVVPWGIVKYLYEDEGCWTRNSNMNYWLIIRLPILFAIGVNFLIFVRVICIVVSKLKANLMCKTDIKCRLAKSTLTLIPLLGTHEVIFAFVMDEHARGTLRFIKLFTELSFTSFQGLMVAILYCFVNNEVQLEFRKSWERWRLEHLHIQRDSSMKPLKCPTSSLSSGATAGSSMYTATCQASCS
Luciferin 4-monooxygenase (Photinus pyralis), sequence (P08659 whole entry, looked up): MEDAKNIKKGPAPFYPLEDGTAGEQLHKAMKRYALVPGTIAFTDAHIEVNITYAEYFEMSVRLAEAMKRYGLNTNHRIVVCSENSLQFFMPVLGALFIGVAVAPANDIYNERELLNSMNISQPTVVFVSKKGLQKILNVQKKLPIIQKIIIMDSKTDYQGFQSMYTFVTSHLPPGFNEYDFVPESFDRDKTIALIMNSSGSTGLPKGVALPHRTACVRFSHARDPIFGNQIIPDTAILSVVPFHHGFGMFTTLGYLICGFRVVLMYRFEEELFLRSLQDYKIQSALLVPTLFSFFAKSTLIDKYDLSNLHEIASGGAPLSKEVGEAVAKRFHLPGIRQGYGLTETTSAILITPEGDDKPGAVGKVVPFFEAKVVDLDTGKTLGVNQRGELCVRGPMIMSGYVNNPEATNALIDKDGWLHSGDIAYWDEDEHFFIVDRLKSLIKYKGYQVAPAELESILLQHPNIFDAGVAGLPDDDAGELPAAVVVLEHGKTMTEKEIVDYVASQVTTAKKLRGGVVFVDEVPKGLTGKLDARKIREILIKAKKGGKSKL

C[C@]12CCC3C(CC[C@H]4C[C@H](O)CC[C@]34C)C1CC[C@@H]2C(=O)CO (stereo not given in full)
inactive: Potency [1] | outcome [2] | outcome [3] | outcome [4] | Potency [5]

C[C@@H]1O[C@H](C[N+](C)(C)C)C[C@H]1O
inactive: Potency [1] | outcome [2] | outcome [3] | outcome [4] | Potency [5]

CNCCc1ccc(O)c(O)c1
inactive: Potency [1] | outcome [2] | outcome [4]
active: Potency [5] 130 nM

CC(=O)[C@H]1CCC2C3CC[C@H]4C[C@H](O)CC[C@]4(C)C3CC[C@@]21C (stereo not given in full)
inactive: Potency [1] | outcome [2] | outcome [3] | outcome [4]

C[N+]1(C)C2CCC1CC(OC(=O)C(CO)c1ccccc1)C2 (stereo not given)
inactive: Potency [1] | outcome [2] | outcome [3] | outcome [4] | Potency [5]

NC(CCP(=O)(O)O)C(=O)O (stereo not given)
inactive: Potency [1] | outcome [2] | outcome [3] | outcome [4] | Potency [5]

CS(=N)(=O)CC[C@H](N)C(=O)O (stereo not given in full)
inactive: Potency [1] | outcome [2] | outcome [3] | outcome [4]

S=C(NC1CCCCC1)N1CCC(c2cnc[nH]2)CC1
inactive: Potency [1] | outcome [2] | outcome [3] | outcome [4] | Potency [5]

NC1CCc2cc(O)c(O)cc2C1 (stereo not given)
active: Potency [5] 16.4 nM
inactive: Potency [1] | outcome [3] | outcome [4]

Oc1ccc2c3c1O[C@H]1c4[nH]c5c(c4C[C@@]4(O)[C@@H](C2)N(CC2CC2)CC[C@]314)C[C@@]1(O)[C@H]2Cc3ccc(O)c4c3[C@@]1(CCN2CC1CC1)[C@H]5O4
inactive: Potency [1] | outcome [2] | outcome [3] | outcome [4] | Potency [5]

O=C(O)[C@@H]1CCN1
inactive: Potency [1] | outcome [2] | outcome [3] | outcome [4] | Potency [5]

NC1CC1c1ccccc1 (stereo not given)
inactive: Potency [1] | outcome [2] | outcome [3] | outcome [4]

NC(=NCCC[C@H](N)C(=O)O)N[N+](=O)[O-]
inactive: Potency [1] | outcome [2] | outcome [3] | outcome [4] | Potency [5]

COc1ccc2c(c[n+](C)c3c4cc5c(cc4ccc23)OCO5)c1OC
inactive: Potency [1] | outcome [2] | outcome [3] | Potency [5]
active: Potency [6] 23500 nM | Potency [9] 2960 nM
4.88%: viability, percent of control [8]
3.33%: viability (% of control) [7]

O=C(O)CC[N+](=O)[O-]
inactive: Potency [1] | outcome [2] | outcome [3] | outcome [4] | Potency [5]

NC(CP(=O)(O)O)C(=O)O (stereo not given)
inactive: Potency [1] | outcome [2] | outcome [3] | outcome [4] | Potency [5]

CCCN1CCO[C@@H]2c3cc(O)ccc3OC[C@H]21
inactive: Potency [1] | outcome [2] | outcome [3] | outcome [4] | Potency [5]

NCCc1c[nH]c2ccccc12
inactive: Potency [1] | outcome [2] | outcome [3] | outcome [4]

c1ccc(CCCN2CCN(CCOC(c3ccccc3)c3ccccc3)CC2)cc1
inactive: outcome [2] | outcome [3] | outcome [4] | Potency [5]
active: Potency [1] 501 nM

C#CC1(O)CCC2C3CCC4=CC(=O)CCC4(C)C3CCC21C (stereo not given)
inactive: Potency [10] | Potency [11] | Potency [12] | Potency [13]

Cc1nc2cnc3ccc(C#Cc4cccnc4)cc3c2n1-c1ccc(C(C)(C)C#N)cc1
active: Potency [14] 18800 nM

CC1=NN=C(c2ccc(N)cc2)c2cc3c(cc2C1)OCO3
inactive: outcome [2] | outcome [3] | outcome [4] | Potency [5]

O=C(N[C@H]1CN2CCC1CC2)c1ccc(Cl)cc1
inactive: outcome [2] | outcome [3] | outcome [4] | Potency [5]

CC[C@@H](C(N)=O)N1CCCC1=O
inactive: outcome [2] | outcome [3] | outcome [4] | Potency [5]

CCOc1ccc(Nc2nc(-c3c(C)nc4ccccn34)cs2)cc1
active: Potency [14] 335 nM

c1cc(-c2cnn3cc(-c4ccc(OCCN5CCCCC5)cc4)cnc23)ccn1
active: Potency [14] 9430 nM | Potency [9] 23500 nM

CO[C@H]1C=CC=C(C)C(=O)NC2=CC(=O)C(NCCN(C)C)=C(C[C@@H](C)C[C@H](OC)[C@@H](O)[C@@H](C)C=C(C)[C@@H]1OC(N)=O)C2=O
active: Potency [6] 20900 nM | Potency [14] 0.8 nM

CC(C)[C@]12O[C@H]1[C@@H]1O[C@]13[C@]1(O[C@H]1C[C@H]1C4=C(CC[C@@]13C)C(=O)OC4)[C@@H]2O
inactive: outcome [15]
active: Potency [6] 33.2 nM | Potency [14] 33.5 nM | Potency [16] 13.2 nM | Potency [9] 132 nM
35%: viability, percent of control [8]
3.13%: viability (% of control) [7]

O=C(Nc1ccc(Oc2ccc(Cl)cc2)c(Cl)c1)c1cc(I)cc(I)c1O
active: Potency [12] 10200 nM

Nc1nc(-c2nn(Cc3ccccc3F)c3ncccc23)nc(N)c1N1CCOCC1
114%: viability, percent of control [8]
91.5%: viability (% of control) [7]

COCCn1c2c([n+](Cc3cnccn3)c1C)C(=O)c1ccccc1C2=O
active: Potency [14] 4.7 nM
